# ELG1 repair inh = qHTS screen for small molecules that inhibit ELG1-dependent DNA repair in human embryonic kidney (HEK293T) cells expressing luciferase-tagged ELG1; HEK293T ELG1-luciferase reporter, luminescence, 16 h; DNA damage induced by 5-fluorouridine; Potency, µM (doses to about 46.1 µM), most hits filed as inhibitors; 2.3% of 330,000 active; also: nearly all actives have a fitted effect of over 55% in size
#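 Step one: seed 2,000 cells per well. Step two: pin-transfer compound or DMSO alongside 5-fluorouridine. Step three: incubate 16 hr, 37 °C, 5% CO2. Step four: add ONE-Glo, wait 30 min, read luminescence.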
# KB-3-1 tox = qHTS assay for MDR1-selective chemotherapeutics: Primary screen using the parental adenocarcinoma cell KB-3-1; KB-3-1 viability, CellTiter-Glo ATP luminescence, 72 h; Potency, µM (series often up to 46.1 µM), usual class: cytotoxic; 1.4% of 400,000 active; also: nearly all actives have a fitted effect of over 60% in size
#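 Parental KB-3-1 adenocarcinoma cells in phenol-red-free DMEM with 10% FBS were pin-treated with compounds at several concentrations, incubated 72 h at 37 °C, and viability read by CellTiter-Glo luminescence; concentration-effect curves were fitted after normalization.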
# SW480 rerep = A quantitative high throughput screen for small molecules that induce DNA re-replication in SW480 colon adenocarcinoma cells. SW480 DNA re-replication, Hoechst DNA content imaging, 48 h. Potency, µM (titrated, usually from 46.1 µM), hits mostly activators. 1.8% of 340,000 active; also: nearly all actives have a fitted effect of over 55% in size
#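 Per well, 250 cells were exposed to pinned compound for 48 hr. Nuclear DNA was visualised with Hoechst (40 min, 37 C) and total object intensity recorded by fluorescence scanning.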
# KB-V1 MDR tox = qHTS assay for MDR1-selective chemotherapeutics: Primary screen using the drug-selected MDR subline cells KB-V1; Potency, µM (highest dose often 46.1 µM), most hits filed as cytotoxic; KB-V1 MDR cells viability, CellTiter-Glo, 72 h; AID 1347076, 2019; 3.4% of 400,000 active; also: nearly all actives have a fitted effect of over 60% in size
#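 Cytotoxicity via CellTiter-Glo luminescence after 72 h compound exposure at 37 degrees C. Cells: drug-selected KB-V1 line, DMEM phenol-red free plus 10% FBS. Compounds tested at multiple concentrations; normalized data fitted to concentration-effect curves.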
# MCF10A rereplic = A quantitative high throughput screen for small molecules that induce DNA re-replication in MCF 10a normal breast cells. MCF 10A DNA re-replication, Hoechst nuclear intensity, 48 h. Potency, µM (doses to about 46.1 µM), usual class: activators. 2.9% of 350,000 active. AID 624296, 2012; also: nearly all actives have a fitted effect of over 50% in size
# ELG1 FLuc counter = qHTS screen for small molecules that inhibit ELG1-dependent DNA repair: Hit Confirmation in Cell-Based Luciferin Assay; shares compounds with ELG1 repair inh; cell-free firefly luciferase luminescence counter-screen, ViewLux; Potency, µM (titrated, usually from 46.1 µM), most hits filed as inhibitors; 3% of 350 active
# ELG1 Luc conf = HTS assay for small molecules that inhibit ELG1-dependent DNA repair in human embryonic kidney (HEK293T) cells expressing luciferase-tagged ELG1: Hit Confirmation | shares compounds with ELG1 repair inh | HEK293T ELG1-luciferase levels, luminescence; cells co-treated with 5-fluorouridine | Potency, µM (series often up to 46.1 µM), actives largely listed as inhibitors | 68% of 670 active | AID 624248, 2012; also: nearly all actives have a fitted effect of over 55% in size
# Target sequence (Q96QE3 whole entry, looked up): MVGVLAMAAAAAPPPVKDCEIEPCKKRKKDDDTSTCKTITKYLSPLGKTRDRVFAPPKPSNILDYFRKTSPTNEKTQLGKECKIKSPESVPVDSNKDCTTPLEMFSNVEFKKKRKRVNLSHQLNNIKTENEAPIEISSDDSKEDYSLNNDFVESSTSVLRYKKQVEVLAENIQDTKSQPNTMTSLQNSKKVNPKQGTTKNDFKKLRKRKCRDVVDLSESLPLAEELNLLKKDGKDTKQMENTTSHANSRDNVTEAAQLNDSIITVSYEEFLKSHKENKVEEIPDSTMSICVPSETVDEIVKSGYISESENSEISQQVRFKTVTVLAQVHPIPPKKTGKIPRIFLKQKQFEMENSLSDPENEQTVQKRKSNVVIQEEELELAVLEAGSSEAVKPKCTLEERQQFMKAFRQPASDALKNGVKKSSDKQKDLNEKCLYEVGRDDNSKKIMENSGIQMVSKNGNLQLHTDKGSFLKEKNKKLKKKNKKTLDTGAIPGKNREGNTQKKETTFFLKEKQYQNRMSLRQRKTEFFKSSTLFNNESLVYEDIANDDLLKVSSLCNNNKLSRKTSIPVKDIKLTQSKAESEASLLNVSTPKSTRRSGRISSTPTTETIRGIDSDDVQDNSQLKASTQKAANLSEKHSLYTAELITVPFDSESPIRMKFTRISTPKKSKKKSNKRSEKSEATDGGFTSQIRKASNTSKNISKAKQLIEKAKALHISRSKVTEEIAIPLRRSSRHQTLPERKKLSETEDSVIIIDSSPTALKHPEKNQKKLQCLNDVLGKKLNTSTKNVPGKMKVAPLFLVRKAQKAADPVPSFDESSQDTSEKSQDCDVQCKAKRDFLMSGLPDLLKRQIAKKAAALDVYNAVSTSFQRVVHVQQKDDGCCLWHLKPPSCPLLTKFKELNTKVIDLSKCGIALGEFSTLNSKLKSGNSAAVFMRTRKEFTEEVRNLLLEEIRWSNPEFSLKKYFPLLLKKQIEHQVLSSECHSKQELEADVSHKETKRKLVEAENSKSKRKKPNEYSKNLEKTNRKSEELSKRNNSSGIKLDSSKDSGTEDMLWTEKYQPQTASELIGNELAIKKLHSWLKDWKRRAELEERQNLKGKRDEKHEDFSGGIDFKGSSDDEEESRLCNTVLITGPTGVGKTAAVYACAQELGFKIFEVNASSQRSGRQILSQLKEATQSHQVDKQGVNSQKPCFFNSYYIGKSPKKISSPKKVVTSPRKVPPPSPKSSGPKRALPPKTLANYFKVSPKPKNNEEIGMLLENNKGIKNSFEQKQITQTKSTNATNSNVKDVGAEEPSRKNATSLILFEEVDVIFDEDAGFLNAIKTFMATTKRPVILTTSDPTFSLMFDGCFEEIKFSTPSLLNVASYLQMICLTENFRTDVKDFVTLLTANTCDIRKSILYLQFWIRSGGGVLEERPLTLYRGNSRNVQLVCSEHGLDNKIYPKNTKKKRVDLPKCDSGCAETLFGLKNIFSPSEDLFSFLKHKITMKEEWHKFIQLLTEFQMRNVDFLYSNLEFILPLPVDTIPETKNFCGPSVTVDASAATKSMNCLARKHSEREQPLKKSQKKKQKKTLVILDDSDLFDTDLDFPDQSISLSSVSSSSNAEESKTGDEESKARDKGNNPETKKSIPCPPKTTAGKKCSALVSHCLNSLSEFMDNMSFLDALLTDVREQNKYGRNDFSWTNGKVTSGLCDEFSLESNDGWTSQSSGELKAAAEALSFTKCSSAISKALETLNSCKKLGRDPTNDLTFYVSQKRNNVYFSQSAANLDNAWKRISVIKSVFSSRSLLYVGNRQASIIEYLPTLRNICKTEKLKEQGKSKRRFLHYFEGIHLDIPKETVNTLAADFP
# ELG1 MMS Luc = confirmation of human ELG1 repair inhibitors, MMS stimulated. Potency, µM (doses to about 46.1 µM), actives largely listed as inhibitors. 53% of 670 active. HEK293T luciferase-tagged ELG1 level, MMS stimulated. shares compounds with ELG1 repair inh; also: nearly all actives have a fitted effect of over 60% in size
# ELG1 5FU viab = qHTS screen for small molecules that inhibit ELG1-dependent DNA repair: Hit Confirmation with 5FU Viability | cell viability with 5-FU, ELG1-dependent repair | shares compounds with ELG1 repair inh | 670 tested, under 10 active | Potency, µM (series often up to 46.1 µM), usual class: cytotoxic | AID 624250, 2012;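 also: ELG1-luc HEK293T cells cotreated with 5-fluorouridine at 10 µM final; viability measured 16 h after compound addition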
# ELG1 MMS cell = qHTS screen for small molecules that inhibit ELG1-dependent DNA repair: Hit Confirmation with MMS Viability. shares compounds with ELG1 repair inh. Cell viability with MMS, ELG1-dependent DNA repair. Potency, µM (series often up to 46.1 µM), most hits filed as cytotoxic. 33% of 670 active;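 also: ELG1-luc HEK293T cells co-treated with 10 µM MMS; viability read 16 h after compound addition; nearly all actives have a fitted effect of over 60% in size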
# Cell viab unstim = qHTS screen for small molecules that inhibit ELG1-dependent DNA repair: Hit Confirmation with Unstimulated Viability Assay; shares compounds with ELG1 repair inh; cell viability counter-screen, unstimulated, luminescence; Potency, µM (series often up to 45.9 µM), hits mostly cytotoxic; 8% of 900 active; AID 624252, 2012;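 also: compound exposure lasted 16 hours before reading; nearly all actives have a fitted effect of over 55% in size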
# FLuc biochem = qHTS screen for small molecules that inhibit ELG1-dependent DNA repair: Hit Confirmation in Biochemical Luciferin Assay; Potency, µM (series often up to 57.5 µM), actives largely listed as inhibitors; purified firefly luciferase, luminescence counter-screen; AID 624253, 2012; 10% of 350 active; shares compounds with ELG1 repair inh
# Hits are given with their value; – = inactive; ? = inconclusive; · = no result shown. A selection: hits, their analogues and other compounds. The true share with any hit is near 8.1%. Calls follow the shape of the dose curve; as a rule, active = well fitted curve in the direction sought with a large enough effect; inconclusive = small, poorly fitted or top-dose-only effect, or another doubt; inactive = no such curve, though single readings can be large; an effect the other way counts as inactive or inconclusive.
SMILES,ELG1 repair inh,KB-3-1 tox,SW480 rerep,KB-V1 MDR tox,MCF10A rereplic,ELG1 Luc conf,ELG1 MMS Luc,ELG1 5FU viab,ELG1 MMS cell,Cell viab unstim,others
Fc1ccc2cc(CCO[C@H]3CCCCO3)ncc2c1,?,–,–,–,?,·,·,·,·,?,
COc1cccc(CNc2ncnc3cc(OC)c(OC)cc23)c1,?,–,–,?,?,·,·,·,·,·,
COc1ccc(NC(=O)Cn2nnc(C(=O)NCc3cccs3)c2N)cc1,?,–,–,–,–,·,·,·,·,·,
CC(=O)N1N=C(c2ccc(Cl)cc2)CC1c1ccco1 (configuration not stated),?,–,–,–,–,·,·,·,·,·,
Cc1noc(/C=C/c2ccco2)c1S(=O)(=O)N1CCC(C(=O)N(C)Cc2ccccc2)CC1,4.6µM,–,–,–,?,3.1µM,–,?,–,–,
O=C(CNC(=O)c1cccc(F)c1)N/N=C/c1ccc([N+](=O)[O-])s1,2.91µM,–,18.4µM,–,?,?,9.96µM,–,14.1µM,–,
Cc1nn(-c2ccccc2)c2c1C(O)n1c(nc3ccccc31)S2 (configuration not stated),2.59µM,–,–,18.4µM,16.4µM,15.8µM,11.2µM,?,25µM,?,
CC(C)(C)OC(=O)NCc1ccc(NC(=O)c2nc[nH]c2C(=O)NCCCCCCNC(=O)c2[nH]cnc2C(=O)Nc2ccc(CNC(=O)OC(C)(C)C)cc2)cc1,2.3µM,–,–,–,?,1.1µM,25µM,?,?,?,
Cc1sc2ncnc(N3CCC(C(=O)Nc4ccc(S(N)(=O)=O)cc4)CC3)c2c1C,4.1µM,–,–,–,–,7.1µM,20µM,?,–,?,
O=C(CNS(=O)(=O)c1ccccc1)NCc1ccco1,–,–,–,–,–,·,·,·,·,·,
O=c1cc(N2CCCCC2)c(-c2ccccc2)nn1Cc1ccccc1Cl,–,?,–,–,?,·,·,·,·,·,
Fc1ccccc1-c1csc(=Nc2cccnc2)n1CC1CCCO1 (configuration not stated),?,–,?,?,?,?,22µM,–,16µM,?,ELG1 FLuc counter=–;FLuc biochem=–
Cc1ccc2c(c1)S/C(=C/c1ccc[n+](CCO)c1)N2C,2.9µM,2.6µM,–,–,–,–,8.9µM,–,8.9µM,?,
